High-throughput results (PubChem)
The sample as a whole holds a higher share of hits than the screen did.
Giardia FBPA inh – blocks Giardia fructose-bisphosphate aldolase activity; hit rate 0.71% among 290,000; Potency, µM (titrated, usually from 59.6 µM), hits mostly inhibitors; purified Giardia FBPA; note: nearly all actives have a fitted effect of over 55% in size
Target sequence (A8B2U2 whole entry, looked up): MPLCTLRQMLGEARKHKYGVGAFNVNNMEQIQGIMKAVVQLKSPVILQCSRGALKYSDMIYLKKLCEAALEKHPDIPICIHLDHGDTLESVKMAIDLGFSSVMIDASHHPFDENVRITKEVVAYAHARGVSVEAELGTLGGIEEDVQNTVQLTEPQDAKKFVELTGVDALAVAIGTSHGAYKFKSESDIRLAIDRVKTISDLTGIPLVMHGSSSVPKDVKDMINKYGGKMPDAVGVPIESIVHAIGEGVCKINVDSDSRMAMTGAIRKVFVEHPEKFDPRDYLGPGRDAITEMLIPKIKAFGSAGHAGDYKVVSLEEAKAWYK
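Giardia FBPA (40 nM reagent) was preincubated 10 min at RT with compound (up to 57.5 uM final), then substrate plus GAPDH/TPI/NAD/arsenate coupling system with diaphorase/resazurin was added; resorufin fluorescence (525/598 nm) was read after 20 min.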
Shiga inhibitor – Shiga toxin inhibition | AID 2315 | hit rate 9.2% among 290,000 | Vero cells, Shiga toxin protein synthesis inhibition reporter | inhibition, % at 38.7 µM; in the data active = inhibition mostly above about 28%, no sharp cut-off; inactive = mostly below about 43%
Cycloheximide cs – counter-screen for Shiga toxin inhibitors: cycloheximide protein synthesis inhibition; cell reporter, cycloheximide protein synthesis inhibition counterscreen; max response, %; hit rate 12% among 300,000; in the data active = max response mostly above about 13%, no sharp cut-off; inactive = mostly below about 14%; note: read at 38.3 µM for the half of the compounds with a filed dose
Tb PYK inh – T. brucei pyruvate kinase inhibition. Q57TT1. TbPYK enzyme, Kinase-Glo Plus ATP luminescence, 45 min. Potency, µM (series often up to 76.8 µM), actives largely listed as inhibitors. hit rate 0.12% among 410,000. AID 624173; note: nearly all actives have a fitted effect of over 50% in size
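TbPYK + substrate in 50 mM TEA pH 7.2, 100 mM KCl, 10 mM MgCl2, 0.05% BSA, 0.01% Tween-20; cpd pinned; ADP 130 uM final; 45 min RT; Kinase-Glo Plus 10 min; luminescence endpoint.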
LmPK inh – blocks Leishmania mexicana pyruvate kinase activity | hit rate 0.37% among 290,000 | purified LmPK, Kinase-Glo ATP luminescence, 1 h | AID 1721 | Potency, µM (series often up to 57.5 µM), actives largely listed as inhibitors | Q27686
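0.1 nM LmPK, 0.5 mM PEP, 0.1 mM ADP; 50 mM imidazole pH 7.2, 7 mM MgCl2, 50 mM KCl; 1 h RT. Kinase-Glo luminescence readout, normalized to no-enzyme (full inhibition) and uninhibited wells.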
RE007 growth inh – less growth of the S. pombe RE007 Vpr strain. AID 651644. hit rate 0.21% among 360,000. S. pombe RE007 Vpr strain, BacTiter-Glo ATP luminescence, 24 h. Potency, µM (highest dose often 92.2 µM), hits mostly inhibitors; active = well fitted falling curve with a large enough effect; inconclusive = small, poorly fitted or top-dose-only effect; inactive = no such curve, though single readings can be large or run the other way; note: nearly all actives have a fitted effect of over 50% in size
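Fission yeast strain RE007, carrying one chromosomally integrated HIV-1 vpr copy, was seeded at OD 0.01 in PMG+AL medium with 23 nL pinned compound. After 24 h at 30 °C and 99% humidity, viability was read by BacTiter-Glo luminescence.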
Hits are given with their value. Unless noted, calls come from the whole dose curve; as a rule, active = well fitted curve in the direction sought with a large enough effect; inconclusive = small, poorly fitted or top-dose-only effect, or another doubt; inactive = no such curve, though single readings can be large; an effect the other way counts as inactive or inconclusive.

N#C/C(=C\c1cccnc1)C(=O)Nc1ccc(C(=O)O)cc1 was read as Giardia FBPA inh inactive, Shiga inhibitor inactive, Cycloheximide cs inactive, Tb PYK inh inactive, LmPK inh inactive and RE007 growth inh inactive.
CC(OC(=O)C1=Cc2ccccc2OC1)C(=O)NCC1CCCO1 (configuration not stated) was read as Tb PYK inh inconclusive and RE007 growth inh inactive.
For Cc1ccc(-c2cnc(-c3ccccc3C(=O)O)o2)cc1 the results were Giardia FBPA inh inactive, Shiga inhibitor 61, Cycloheximide cs 29, Tb PYK inh inactive, LmPK inh inactive and RE007 growth inh inactive.
`COC1=C(Nc2ccc(C)cc2)C(=O)c2ccccc2C1=O` gave Giardia FBPA inh inconclusive, Shiga inhibitor 102.3, Cycloheximide cs 53.1, Tb PYK inh inactive, LmPK inh inactive and RE007 growth inh inconclusive.
`Nc1ncc(S(=O)(=O)NCc2cccc(Cl)c2)cn1` gave Tb PYK inh inactive.
Screening CCOC(=O)Cc1csc(NC(=O)CC(C)(C)C)n1 returned Giardia FBPA inh inactive, Shiga inhibitor 122, Cycloheximide cs 32, Tb PYK inh inactive, LmPK inh inactive and RE007 growth inh inactive.
CCCCOc1ccc(C(=O)NNC(=O)C2C3C=CC(C3)C2C(=O)O)cc1 (configuration not stated) was read as Shiga inhibitor inactive, Cycloheximide cs 10.5, Tb PYK inh inactive, LmPK inh inactive and RE007 growth inh inactive.
For O=C(CS(=O)(=O)c1ccccc1)c1cc2cc(F)ccc2oc1=O the results were Shiga inhibitor 45, Cycloheximide cs 50, Tb PYK inh inactive, LmPK inh inactive and RE007 growth inh inactive.
For NC(Cc1ccccc1)c1nc(-c2ccccc2)no1 (configuration not stated) the results were Giardia FBPA inh inactive, Shiga inhibitor 38, Cycloheximide cs 30, Tb PYK inh inactive, LmPK inh inactive and RE007 growth inh inactive.
`COc1ccc(OCc2cc(C(=O)NC(C)Cn3cncn3)no2)c(Cl)c1` (configuration not stated) gave Shiga inhibitor 62, Cycloheximide cs 40, Tb PYK inh inactive, LmPK inh inactive and RE007 growth inh inactive.
`CCCCN(CC)CCCn1cnc2c([nH]c3ccc(Cl)cc32)c1=O` gave Tb PYK inh inactive.
For CC(=O)N1CCn2c3c(c4cc(C)ccc42)CCCC31 (configuration not stated) the results were Giardia FBPA inh inactive, Shiga inhibitor inactive, Cycloheximide cs inactive, Tb PYK inh inactive, LmPK inh inactive and RE007 growth inh inactive.
For Cc1nc(S(=O)(=O)c2ccc(Cl)cc2)c(N(C)C)o1 the results were Giardia FBPA inh inactive, Shiga inhibitor inactive, Cycloheximide cs inactive, Tb PYK inh inactive, LmPK inh inactive and RE007 growth inh inactive.
For CCN1CCN(c2cc(C)c3cc(NC(=O)CCC(=O)N4CCN(c5ccccc5)CC4)ccc3n2)CC1 the results were Giardia FBPA inh inactive, Shiga inhibitor inactive, Cycloheximide cs inactive, Tb PYK inh inactive, LmPK inh inactive and RE007 growth inh inactive.
Screening O=C(Nc1ccccc1N1CCOCC1)c1ccc(S(=O)(=O)NCc2ccco2)cc1 returned Giardia FBPA inh inactive, Shiga inhibitor inactive, Cycloheximide cs inactive, Tb PYK inh inactive, LmPK inh inactive and RE007 growth inh inactive.
CN(C)CCCC(=O)c1ccc2c(c1)OCO2 was read as Giardia FBPA inh inactive, Shiga inhibitor inactive, Cycloheximide cs inactive, Tb PYK inh inactive, LmPK inh inactive and RE007 growth inh inactive.
For Cc1ccc(C)c(N=Nc2nc3ccccc3n2C)c1 the results were Giardia FBPA inh inactive, Shiga inhibitor 76, Cycloheximide cs 47, Tb PYK inh inactive, LmPK inh inconclusive and RE007 growth inh inconclusive.
`O=C(c1cc(COc2cccc(C(F)(F)F)c2)on1)N1CCCC1` gave Tb PYK inh inactive and RE007 growth inh inactive.
For CC(=NNc1ccc([N+](=O)[O-])cn1)c1ccc(N)cc1 the results were Tb PYK inh inactive and RE007 growth inh inactive.
For COc1cc(NC(=O)CN2C(=O)CSc3ccc(S(=O)(=O)N4CCCC4)cc32)cc(OC)c1 the results were Giardia FBPA inh inactive, Shiga inhibitor inactive, Cycloheximide cs inactive, Tb PYK inh inactive, LmPK inh inactive and RE007 growth inh inactive.
